# Source: PubChem BioAssay
# Calls of active or inactive are those of the source.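 Rule for the calls, unless noted: active = fluorescence slope after compound addition differing from the mean of all screened samples at 99.7% confidence, in either direction; inactive = the rest.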
# Columns and labels:
# [1] = inhibitors of TNFa-induced NFkB p65 translocation, primary screen, imaging, HUVEC, MLSMR starter and 10KST1 sets (AID 438;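 active = inhibition above 20% together with a positive visual image hit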;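 note: compound added about 3h40 before a 20 min TNFalpha stimulation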;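 for inhibition: signal is the nuclear over cytoplasmic p65 intensity ratio per well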); conditions: HUVEC TNFa-induced p65 nuclear translocation; cell count: measured here: nuclei count (cytotoxicity indicator), at 2.08 µM; inhibition: at 2 µM, stronger effect = higher value, 0% TNFa-plus-vehicle, 100% no-TNFa wells
# [2] = reduction of polyQ htt aggregates in cells – imaging, exon1htt(103Q)mCFP cells, high-content imaging, primary screen (AID 483;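 active = visual image review flags a hit and inhibition of aggregation exceeds 20%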;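 note: compound exposure lasted 3 days before fixation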;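 for nuclei count: percent of the per-plate median nuclei count of sample wells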); conditions: exon1htt(103Q)mCFP cell line, aggregate imaging, at 2 µM; inhibition of aggregation: stronger effect = higher value; nuclei count: measured here: cell count, toxicity
# [3] = endothelial E-selectin expression blockers – imaging, HUVEC, immunofluorescence, MLSMR starter and 10KST1 sets, primary screen (AID 487;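 active = visually confirmed hit in the image check and inhibition above 20%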;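 for inhibition: signal is fraction of cell area covered by stained E-selectin grains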;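 for nuclei count: 100% = median nuclei count of all wells on the same plate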); conditions: HUVEC TNFalpha-induced E-selectin immunofluorescence imaging, at 2 µM; inhibition: stronger effect = higher value; nuclei count: measured here: cell number, toxicity
# [4] = molecular target: Voltage-gated potassium channel subunit beta-2 (Rattus norvegicus) (UniProt P62483); test: inhibitors of rat Kvbeta2 reductase activity – biochemical, NADPH fluorescence, primary screen (AID 622;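 active = fluorescence slope higher than the sample average by over 3 SD, cut at about -0.22 in these data, passing the limit was not always enough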;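 note: slope of raw intensity against log time taken from 70 to 1610 s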); conditions: recombinant KvBeta, 4-cyanobenzaldehyde reduction, at 10 µM, stronger effect = higher value
# Voltage-gated potassium channel subunit beta-2 (Rattus norvegicus), sequence (P62483 whole entry, looked up): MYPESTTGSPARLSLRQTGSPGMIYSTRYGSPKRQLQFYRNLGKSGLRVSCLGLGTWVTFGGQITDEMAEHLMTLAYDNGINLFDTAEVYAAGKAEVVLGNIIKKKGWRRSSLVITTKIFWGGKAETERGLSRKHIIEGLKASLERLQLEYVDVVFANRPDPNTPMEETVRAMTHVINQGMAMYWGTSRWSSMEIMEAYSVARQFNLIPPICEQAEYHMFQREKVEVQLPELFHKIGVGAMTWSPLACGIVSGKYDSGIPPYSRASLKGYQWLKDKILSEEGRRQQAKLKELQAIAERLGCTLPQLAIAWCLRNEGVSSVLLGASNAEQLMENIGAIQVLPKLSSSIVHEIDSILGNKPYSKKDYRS
# [5] = molecular target: Voltage-gated potassium channel subunit beta-2 (Rattus norvegicus) (UniProt P62483); test: enhancers of rat Kvbeta2 NADPH turnover – biochemical, NADPH fluorescence, primary screen (AID 623;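 active = NADPH fluorescence slope more negative than the mean of all samples by about 3 SD, 99.7% confidence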;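 note: fluorescence intensity change per second fitted from 20 to 320 s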); conditions: Recombinant KvBeta, NADPH fluorescence decrease slope, 10 min; at 10 µM; stronger effect = lower value
# [6] = molecular target: Alpha-2C adrenergic receptor (Homo sapiens) (UniProt P18825); test: compounds altering alpha2C-coupled GIRK flux – cell-based, HEK293 alpha2C/GIRK1/2, thallium flux, primary screen (AID 624); conditions: thallium flux BTC fluorescence, at 10 µM, actives lie on both sides;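 note: slope of fluorescence ratio to pre-addition baseline per second over 15 to 24 s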
# Alpha-2C adrenergic receptor (Homo sapiens), sequence (P18825 whole entry, looked up): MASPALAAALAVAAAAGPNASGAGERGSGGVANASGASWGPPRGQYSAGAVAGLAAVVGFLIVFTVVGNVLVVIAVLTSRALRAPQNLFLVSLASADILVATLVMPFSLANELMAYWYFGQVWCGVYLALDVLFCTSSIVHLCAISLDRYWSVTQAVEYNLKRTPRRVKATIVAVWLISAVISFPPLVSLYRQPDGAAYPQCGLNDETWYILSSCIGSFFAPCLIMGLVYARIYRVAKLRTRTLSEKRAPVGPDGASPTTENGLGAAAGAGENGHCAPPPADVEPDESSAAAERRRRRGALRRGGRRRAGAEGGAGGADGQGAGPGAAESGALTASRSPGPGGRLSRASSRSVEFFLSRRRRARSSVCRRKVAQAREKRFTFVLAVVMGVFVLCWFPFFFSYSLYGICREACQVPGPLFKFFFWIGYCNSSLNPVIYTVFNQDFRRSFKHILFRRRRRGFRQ
# [7] = blockers of RIG-like receptor reporter activation – cell-based, Sendai virus stimulus, luciferase, 10K MLSCN set, TLR/RLR signaling modifier project, primary screen (AID 602276;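 active = inhibition at or above 50% at 10 µM; inactive = inhibition below 50%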;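 note: firefly luciferase from ISG56 promoter only with Renilla not read in this screen; 0% = Sendai virus plus DMSO and 100% = medium plus DMSO without virus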); conditions: HEK293 RL24 IRF3 luciferase reporter, at 10 µM, stronger effect = higher value
# [8] = TLR3 IRF3 reporter activation blockers – cell-based, poly I:C stimulus, luciferase, 10K MLSCN set, primary screen (AID 602277;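 active = inhibition of the reporter signal at or above 50%; inactive = inhibition below 50%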); conditions: HEK293-TLR3 RL24 IRF3 luciferase reporter, at 10 µM, stronger effect = higher value
Compound,cell count [1],inhibition [1],inhibition of aggregation [2],nuclei count [2] [%],inhibition [3],nuclei count [3] [%],fluorescence slope [4],NADPH fluorescence slope [5],slope [6],inhibition [7],inhibition [8]
O=C(Nc1ccc(N2C(=O)C3C4C=CC(C4)C3C2=O)cc1)Nc1cccnc1 (stereo not drawn),426,0% (inactive),-7.7% (inactive),104,-33.4% (inactive),112,-0.334 (inactive),-2.1e-05 (inactive),0.00357 (inactive),7.37% (inactive),3.82% (inactive)
CC(C)(C)c1ccc(OCC(=O)O)cc1,567,3.1% (inactive),11.7% (inactive),98,-36% (inactive),96.2,-0.599 (inactive),-3.9e-05 (inactive),0.00377 (inactive),7.32% (inactive),11.4% (inactive)
Cc1[nH]c2c(C)cccc2c(=O)c1Br,440,6.7% (inactive),12.7% (inactive),106,30.1% (inactive),85.5,-0.584 (inactive),-7.5e-05 (inactive),0.0031 (inactive),14.8% (inactive),7.69% (inactive)
Cc1nc2nc(-c3cccnc3)nn2c(C)c1Cl,689,-13.8% (inactive),-5.4% (inactive),81.3,-32.8% (inactive),107,-0.333 (inactive),-3.7e-05 (inactive),0.00559 (inactive),-17.9% (inactive),-15.3% (inactive)
Cn1nnnc1SCSc1nnnn1C,626,-16.6% (inactive),4.1% (inactive),56.1,-58% (inactive),93.3,-0.585 (inactive),-4.7e-05 (inactive),0.00536 (inactive),0.0465% (inactive),-3.07% (inactive)
COc1cc(Cn2c(-c3nonc3N)nc3ccccc32)ccc1C,329,-1.5% (inactive),-18.3% (inactive),65,-20.1% (inactive),99.4,-0.591 (inactive),-1.7e-05 (inactive),0.00556 (inactive),29.4% (inactive),53.2% (active)
CN1CCN(c2nc(-c3ccncc3)nc3ccccc23)CC1,324,-13.1% (inactive),-19.7% (inactive),51.3,-133% (inactive),120,-0.41 (inactive),-3.7e-05 (inactive),0.00562 (inactive),11.9% (inactive),15.9% (inactive)
CCOc1cc(C2NC(=O)N(C)C(C)=C2C(=O)OC)cc(Br)c1O (stereo not drawn),620,-17.6% (inactive),-9.6% (inactive),110,-13.7% (inactive),104,-0.611 (inactive),-4.2e-05 (inactive),0.00546 (inactive),-0.511% (inactive),5.13% (inactive)
Cn1c(=O)c2c(nc(SCCCC#N)n2Cc2c(F)cccc2Cl)n(C)c1=O,868,0.6% (inactive),9.8% (inactive),82.3,-6.8% (inactive),108,-0.589 (inactive),-6.6e-06 (inactive),0.00598 (inactive),-9.31% (inactive),7.45% (inactive)
Cc1cc(NC(=O)C23CCC(C)(C(=O)O2)C3(C)C)no1 (stereo not drawn),406,4% (inactive),14.4% (inactive),80.2,-22.3% (inactive),111,-0.612 (inactive),-1.5e-06 (inactive),0.00569 (inactive),4.18% (inactive),10.3% (inactive)
NC(=O)C1CCN(c2nc(-c3ccccc3)nc3ccccc23)CC1,554,-15.4% (inactive),2% (inactive),116,49.5% (inactive),92.8,-0.46 (inactive),-6.1e-05 (inactive),0.00467 (inactive),10% (inactive),8.01% (inactive)
CCOC(=O)c1[nH]c(C)c(C(=O)Nc2ccc(C)cc2C)c1C,505,5.8% (inactive),20.1% (inactive),36.6,-53.4% (inactive),103,-0.585 (inactive),-1.3e-05 (inactive),0.00666 (inactive),1.87% (inactive),16.3% (inactive)
O=C1CCCCCC1C1(O)C(=O)Nc2ccccc21 (stereo not drawn),349,10% (inactive),-6% (inactive),101,-26.3% (inactive),116,-0.424 (inactive),4e-05 (inactive),0.00358 (inactive),9.01% (inactive),29% (inactive)
CN(CC(=O)N1CCCCC1)S(=O)(=O)c1cccc2cccnc12,792,4.3% (inactive),9.7% (inactive),112,-53.1% (inactive),124,-0.531 (inactive),-1e-05 (inactive),0.00551 (inactive),3.62% (inactive),25.4% (inactive)
Cc1ccc(-c2nnc3c4ccccc4c(C)nn23)cc1S(=O)(=O)N1CCN(C)CC1,640,7.2% (inactive),3.8% (inactive),96.2,11.3% (inactive),81.2,-0.592 (inactive),-2.9e-05 (inactive),0.00436 (inactive),13.3% (inactive),30.7% (inactive)
CC(C)Sc1nc2c(c(=O)n1-c1ccc(F)cc1)SCC2,384,-5.2% (inactive),-10.1% (inactive),106,-22% (inactive),108,-0.519 (inactive),-8.5e-05 (inactive),0.00437 (inactive),-15.9% (inactive),-9.58% (inactive)
O=S(=O)(c1cccc(S(=O)(=O)N2CCC(N3CCCCC3)CC2)c1)N1CCOCC1,725,-4.8% (inactive),-6.3% (inactive),123,-3.7% (inactive),106,-0.469 (inactive),-1.3e-06 (inactive),0.00684 (inactive),7.24% (inactive),28.4% (inactive)
O=C(c1ccccc1)N1CCN(CC2CC=CCC2)CC1 (stereo not drawn),391,-9.9% (inactive),21.1% (inactive),91,-93.3% (inactive),69.8,-0.304 (inactive),2.3e-05 (inactive),0.00325 (inactive),6.11% (inactive),19.5% (inactive)
COc1cccc(OCCSc2nnc3sc4ccccc4n23)c1,548,-6.3% (inactive),0.2% (inactive),89,-24.1% (inactive),127,-0.463 (inactive),-0.000108 (inactive),0.00727 (inactive),-10.1% (inactive),-31.6% (inactive)
COc1ccccc1OCc1ccc(C(=O)Nc2ccncc2)o1,729,-7.3% (inactive),-9.4% (inactive),83.1,-69% (inactive),120,-0.508 (inactive),-5.2e-05 (inactive),0.00528 (inactive),8.87% (inactive),-20.1% (inactive)
Cc1cc(=O)oc(C)c1C(=O)O,560,-13.1% (inactive),20.6% (inactive),88.5,-3.9% (inactive),114,-0.451 (inactive),-0.000139 (inactive),0.00558 (inactive),9.47% (inactive),25.5% (inactive)
S=C(c1ccc(N2CCOCC2)cc1)N1CCCCC1,375,-1.3% (inactive),4.1% (inactive),111,-68.1% (inactive),111,-0.535 (inactive),-2e-05 (inactive),0.00689 (inactive),-29.8% (inactive),-15.7% (inactive)
Cn1cccc1Cc1nnc(SCC(=O)Nc2ccccc2F)n1CCc1ccccc1,614,-7.4% (inactive),7.5% (inactive),92.6,-52.6% (inactive),103,-0.619 (inactive),1.5e-05 (inactive),0.00629 (inactive),3.46% (inactive),10.1% (inactive)
NC(=O)CSc1nnc(-c2cnccn2)n1-c1ccccc1,625,3.8% (inactive),-10.7% (inactive),102,19% (inactive),94.9,-0.501 (inactive),-4.9e-05 (inactive),0.0054 (inactive),20.2% (inactive),20.8% (inactive)
CCOC(=O)C(NC(=O)CC)(Nc1ccc(S(=O)(=O)Nc2onc(C)c2C)cc1)C(F)(F)F (stereo not drawn),320,3.4% (inactive),0.6% (inactive),95,-27.3% (inactive),104,-0.61 (inactive),-1.1e-05 (inactive),0.00634 (inactive),11.3% (inactive),14.1% (inactive)
Cc1nc(-c2cccc(-c3noc(C)n3)c2)no1,341,2.2% (inactive),-8.5% (inactive),105,11.4% (inactive),108,-0.473 (inactive),-4.9e-05 (inactive),0.00665 (inactive),-12.8% (inactive),-3.56% (inactive)
CON(C)c1nc(Oc2ccc(=O)[nH]n2)nc(N(C)C)n1,678,-6.2% (inactive),-9.5% (inactive),85.9,-48.5% (inactive),101,-0.351 (inactive),1.4e-05 (inactive),0.00477 (inactive),16.3% (inactive),19.3% (inactive)
c1cncc(-c2nc3c4ccccc4nc(N4CCC(N5CCCCC5)CC4)n3n2)c1,512,-10.4% (inactive),-10.8% (inactive),97.3,-5.9% (inactive),98.2,-0.455 (inactive),-0.000334 (inactive),0.00496 (inactive),24.2% (inactive),30% (inactive)
